Screens as filed in PubChem BioAssay.
Tau fluor cs: Counterscreen qHTS for Inhibitors of Tau Fibril Formation, Fluorescence Polarization; tau K18 P301L Alexa594 fluorescence, heparin fibrillization; Potency, µM (top dose mostly 57.7 µM), without a hit: at the highest dose activity change, negative = decrease; 0.93% of 280,000 active; AID 1463, 2008; note: potency is the fitted concentration of half-maximal effect; nearly all actives have a fitted effect of over 55% in size
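Human tau K18 P301L (15 uM unlabeled, 0.24 uM Alexa 594-labeled) in 100 mM sodium acetate pH 7 with 20 uM heparin, 6 hr at 37 C. ThT 30 uM added, 1 hr ambient; Alexa 594 FP and total fluorescence read at 555/632 nm.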
Tau FP inhib: qHTS for Inhibitors of Tau Fibril Formation, Fluorescence Polarization; K18 P301L tau heparin fibrillization, Alexa594 FP, 6 h; Potency, µM (series often up to 57.7 µM), for inactives: top-dose activity, negative = inhibition, actives largely listed as inhibitors; 0.39% of 280,000 active; AID 1468, 2008; note: potency is the fitted concentration of half-maximal effect; nearly all actives have a fitted effect of over 55% in size
Target sequence (P10636 561-689 P618L limits assumed): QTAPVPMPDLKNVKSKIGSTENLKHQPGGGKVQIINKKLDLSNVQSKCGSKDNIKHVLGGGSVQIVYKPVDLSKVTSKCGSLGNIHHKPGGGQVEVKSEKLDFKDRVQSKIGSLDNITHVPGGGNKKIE
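Steps: dispense K18 P301L tau (15 uM plus 0.24 uM Alexa 594 tracer, final) in pH 7 sodium acetate; add compound; add heparin (20 uM final); incubate 6 hr, 37 C; add ThT (30 uM final); after 1 hr ambient, read FP.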
Sfp inh: qHTS Assay for Inhibitors of Bacillus subtilis Sfp phosphopantetheinyl transferase (PPTase) | 4'-phosphopantetheinyl transferase ffp (Bacillus subtilis), Q9F4F7 | Biochemical Sfp PPTase activity, qHTS | Potency, µM, without a hit: largest response in the series, negative = inhibition, usual class: inhibitors | 3.5% of 310,000 active;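 note: the enzyme is Sfp with the accession as filed and its product quenches rhodamine fluorescence; potency is the fitted concentration of half-maximal effect; 0% = enzyme reaction without inhibitor and -100% = no enzyme wells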
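Reaction rates are the 30-min fluorescence difference (ex 525, em 598 nm) in wells containing 15 nM Sfp, 5 uM rhodamine-CoA and 12.5 uM BHQ-2-YbbR at pH 7.6 with 10 mM MgCl2.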
FBPA coupling cs: qHTS Assay for Inhibitors of Fructose-1,6-bisphosphate Aldolase from Giardia Lamblia: Coupling assay counterscreen | coupling enzyme system counterscreen, AmpLite Red fluorescence | activity change, negative = inhibition, % at 58.2 µM, hits read low | 0.67% of 290,000 active | AID 2472, 2010; in the data active = activity change below about -30%
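Counterscreen lacking aldolase: glyceraldehyde-3-phosphate coupling-enzyme reagent preincubated 10 min at RT with compound (at 57.5 uM final), then substrate/coupling system with AmpLite Red added; fluorescence read at 525/598 nm after 20 min RT.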
Tau fibril ThT: qHTS for Inhibitors of Tau Fibril Formation, Thioflavin T Binding. Microtubule-associated protein tau (Homo sapiens), P10636. recombinant tau K18 P301L (four-repeat tau fragment), heparin-induced fibrillization, ThT fluorescence. Potency, µM (series often up to 57.4 µM), inactives show top-dose activity, negative = inhibition, actives largely listed as inhibitors. 2.1% of 270,000 active. AID 1460, 2008; note: potency is the fitted concentration of half-maximal effect; nearly all actives have a fitted effect of over 55% in size
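K18 P301L tau (15 uM + 0.24 uM Alexa 594-tagged), heparin 20 uM, NaOAc pH 7, 6 h 37 C; ThT 30 uM, 1 h RT, ex 450/em 510 nm.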
* = called active by the depositor; ? = inconclusive; . = not tested or not shown; ! = not confirmed by another sample; [ ] = remark or other dose. Hits are enriched below; roughly 5.2% of the tested compounds scored in any of these assays. Unless noted, calls come from the whole dose curve; as a rule, active = well fitted curve in the direction sought with a large enough effect; inconclusive = small, poorly fitted or top-dose-only effect, or another doubt; inactive = no such curve, though single readings can be large; an effect the other way counts as inactive or inconclusive. Unless noted, % is set by controls: 0 for no effect and ±100 for the full control effect.

SMILES	Tau fluor cs	Tau FP inhib	Sfp inh	FBPA coupling cs	Tau fibril ThT
CC=C1C2C=C(C)CC1(N)c1ccc(=O)[nH]c1C2 (stereo not given)	2%	-8%	17%	.	1%
CC1=CC[C@@H]2[C@@H](C1)c1c(O)cc(CC#CCCCNS(C)(=O)=O)cc1OC2(C)C	?	9%	18%	-25	?
CN1CCN(c2ccc(/C=C3\C(=O)NC(=S)N(c4cccc(Br)c4)C3=O)o2)CC1	-19%	-14%	10%	-1	16µM*
Cc1nc2c(=O)n(C)c(=O)nc-2n(C)n1	1%	?	-6%	-2	?
COc1ccc(Cc2c(O)[nH]c(=S)[nH]c2=O)cc1	.	.	56µM*	-3	.
c1ccc(N2CCC3(CCNCC3)CC2)nc1	.	.	-7%	-2	.
O=c1[nH]c(=O)n(-c2ccc(Cl)cc2)c(O)c1C=Nc1ccc(S(=O)(=O)Nc2nccs2)cc1	4%	2%	-21%	8	-17%
Cc1c(CCC(=O)N2CCCCC2)c(=O)oc2cc3occ(C(C)(C)C)c3cc12	-8%	14%	.	.	?
Cc1c(C=C2C(=O)NC(=O)NC2=O)c(=O)n(-c2ccccc2)n1C	3%	0%	3%	1	?
COc1ccc([N+](=O)[O-])cc1NC(=O)COC(=O)c1ccccc1C(=O)c1ccccc1	?	-1%	-7%	3	7%
CCOc1ccc(OCC)c(NC(=O)CN2CCN(c3ccc(C)cc3C)CC2)c1	-8%	10%	32µM*	-4	?
COc1ccc(OC)c(-n2c(O)c(/C=C3\C=Nc4ccccc43)c(=O)[nH]c2=O)c1	.	.	50µM*	-1	.
O[N+]1=CC=CCC1=S.On1ccccc1=S.[Zn]	-23%	?	-100%	-42*	?
c1ccc(N=Nc2ccccc2)cc1	-9%	-4%	9%	1	-7%
CCOC(=O)c1cccc(NC(=O)NCc2ccc3c(c2)CCN3C(=O)c2ccccc2)c1	?	?	.	.	-13%
CCN(CCO)c1ccc(N=Cc2c(O)n(C)c(=S)[nH]c2=O)cc1	24%	-2%	40µM*	-47*	.
O=C(Nc1ccccc1)c1ccccc1I	.	.	-14%	-3	.
CC(C)CCn1c(N)c(C(=O)NCc2cccs2)c2nc3ccccc3nc21	?	?	1%	-21	-16%
CC[C@H](CO)NC(=O)[C@H]1C=C2c3cccc4[nH]cc(c34)C[C@@H]2N(C)C1	.	.	29%	-3	.
Cc1cc(C)cc(NC(=O)CSc2oc(-c3cccs3)nc2S(=O)(=O)c2ccc(Br)cc2)c1	?	-15%	.	.	-10%
CCCCC/C=C\C/C=C\C/C=C\C/C=C\CCCC(=O)NCCc1ccc(O)c(O)c1	?	?	45µM*!	-24	?
Cc1ccc(N2C(=O)NC(=O)/C(=C/c3ccc(-c4ccc(C(=O)O)c(Cl)c4)o3)C2=O)cc1	-12%	4%	32µM*	6	?
C=C1C(=O)O[C@@H]2C[C@@H](C)[C@@H]3C4OC4C(=O)[C@@]3(C)[C@@H](O)[C@H]12 (stereo not given in full)	-10%	7.9µM*	-2%	6	13µM*
COc1ccc(CCNc2nc3c(c(=O)n(C)c(=O)n3C)n2Cc2ccc(F)cc2)cc1OC	?	15%	.	.	-11%
COc1ccc(CN2C(=O)NC(=O)/C(=C\c3cccc(OC)c3OC)C2=O)cc1	-14%	-2%	79µM*	9	?
SMILES	Tau fluor cs	Tau FP inhib	Sfp inh	FBPA coupling cs	Tau fibril ThT
Nc1nc(O)c(-c2ccccc2)o1	.	.	-10%	.	.
C(=C\c1ccccc1)/CN1CCN(CCOC(c2ccccc2)c2ccccc2)CC1	-14%	-5%	56µM*	.	-15%
Cc1cccc(-n2c(O)c(/C=N/Nc3nc4c(c(=O)n(C)c(=O)n4C)n3C)c(=O)[nH]c2=S)c1	?	?	56µM*	-5	13µM*
Cc1ccc(N2C(=O)NC(=O)/C(=C\C=C\c3ccco3)C2=O)cc1C	-14%	?	-71%	0	13µM*
O=C(N/N=C/c1c(O)n(CCC2=CCCCC2)c(=S)[nH]c1=O)c1ccccc1	?	?	8%	10	25µM*
Cn1cccc1/C=C1\C(=O)NC(=O)N(Cc2ccco2)C1=O	-24%	1%	-20%	-3	?
CN1CSC(=S)N(C)C1	-6%	-9%	45µM*	1	-9%
CCCc1cc(N2CCN(c3cccc(C)c3C)CC2)n2cnnc2n1	-6%	-10%	.	.	?
NC(=O)CNC(=O)[C@H](Cc1ccccc1)NC(=O)[C@H](CCCN=C(N)N)NC(=O)[C@@H](N)Cc1ccc(O)cc1	-2%	-1%	19%	.	5%
c1cncc(C2CCCCN2)c1 (stereo not given)	0%	-2%	33%	2	-5%
CN1CCc2cc(O)cc3c2C1Cc1ccc(O)c(O)c1-3 (stereo not given)	18µM*[quencher]	40µM*	40µM*	.	16µM*
Cc1ccc(/C=C2\C(=O)NC(=O)N(Cc3ccccc3Cl)C2=O)o1	3%	1%	71µM*	1	?
NC(N)=NN=C(/C=C/c1ccc([N+](=O)[O-])o1)/C=C/c1ccc([N+](=O)[O-])o1	.	.	50µM*	.	.
CC[C@]12C=CCN3CC[C@@]4(c5ccc(OC)cc5N(C)[C@H]4[C@@](O)(C(=O)OC)[C@@H]1OC(C)=O)C32 (stereo not given in full)	.	.	-6%	-1	.
Cc1ccc(C)c(N2CCN(c3ncnc4onc(C)c34)CC2)c1	-20%	-9%	.	.	?
CCCCCCCCCCCCC/C=C/[C@@H](O)[C@@H](N)COP(=O)([O-])OCC[N+](C)(C)C	-12%	-3%	?	8	1%
CC(C)(C#N)O[C@H]1OC(CO)C(O)C(O)C1O (stereo not given in full)	-2%	-1%	14%	1	?
O=C(O)CC1OCC=C2CN3CCC45c6ccccc6NC4C1C2CC35 (stereo not given)	-5%	0%	14%	0	-3%
NNc1n[nH]c(=S)n1N	?	?	2.8µM*	-62*	.
CSc1ncc(/C=C2/C(=O)NC(=O)N(c3ccc(C(C)C)cc3)C2=O)cn1	-18%	?	79µM*	-1	25µM*
CCCN1CCCC2Cc3[nH]ncc3CC21 (stereo not given)	-2%	6%	2%	.	-4%
Cc1ccc(OCC(=O)N/N=C\c2ccc(O)c([N+](=O)[O-])c2)c([N+](=O)[O-])c1	-22%	6%	-8%	-1	13µM*
Cc1ccc(/C=C2\C(=O)NC(=S)N(c3cccc(F)c3)C2=O)o1	.	.	18µM*	3	.
